Source: PubChem BioAssay (NCI)
About 79,000 compounds went through this panel and 15% of them were active in at least one assay; those are over-represented in the sample as a whole. A number with no mark means an inactive call. Cut-off read from the data, not from the text of the source: active = growth inhibition above about 70%; inactive = the rest.

Test: NCI Yeast Anticancer Drug Screen. Data for the rad50 strain (AID 155);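 note: 0% = growth of vehicle-only cultures of the same strain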
Conditions: S. cerevisiae rad50 strain growth inhibition; at 50.0 µM; active compounds read high
How it was run: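 Cells are treated with compound, grown, and their growth is then scored against vehicle-only cultures of the same repair-deficient yeast strain.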

Q: With `OCc1c(-c2ccc(Cl)cc2)c(-c2ccc(Cl)cc2)c2n1CCC2` as the compound, how does the growth inhibition read?
A: The growth inhibition was -0.65%.

Q: For `CCOC(=O)c1[nH]c(Cc2[nH]c(Cc3[nH]c(C(=O)OCC)c(C)c3C(=O)OCC)c(C(=O)OCC)c2C)c(C(=O)OCC)c1C`, which growth inhibition is on record?
A: The growth inhibition was 36.1%.

Q: Which growth inhibition does the source give for `Cc1oc2nc(N(C)C)nc(NN)c2c1C` here?
A: The growth inhibition was 10.1%.

Q: For `CCOC(=O)Cc1nc2ccccc2[nH]c1=O`, which growth inhibition is on record?
A: The growth inhibition was 25%.

Q: For `NC(=O)Nc1ccc(Cl)cc1[N+](=O)[O-]`, which growth inhibition is on record?
A: Its growth inhibition is -4.35%.

Q: For `C[C@@H]1CC[C@@]2(C)C(C(=O)O)=CCCC2[C@@]1(C)CC(=O)c1ccoc1` (stereo not given in full), which growth inhibition is on record?
A: Its growth inhibition is -11.9%.

Q: With `CC(C)CCC(=O)O` as the compound, how does the growth inhibition read?
A: The growth inhibition was -8.45%.

Q: With `CC(=O)CC(=O)NC(C)(C)C` as the compound, how does the growth inhibition read?
A: Its growth inhibition is 16.6%.

Q: Which growth inhibition does the source give for `CCCCCCC(C)OC(C)=O` (stereo not given) here?
A: Its growth inhibition is -15.6%.

Q: For `O=C(Nc1ccccc1Cl)Oc1ccc(C(=O)c2ccccc2)cc1`, which growth inhibition is on record?
A: Its growth inhibition is -0.3%.

Q: With `Cc1ccc(O)c(C(C)C)c1` as the compound, how does the growth inhibition read?
A: The growth inhibition was -26.4%.

Q: Which growth inhibition does the source give for `Cc1ccc(O)c(C(C)(C)C)c1` here?
A: The growth inhibition was 14.9%.

Q: With `CCC(=O)OCCCC1CCCO1` (stereo not given) as the compound, how does the growth inhibition read?
A: Its growth inhibition is 7.85%.

Q: For `CCC1CN1C(=O)c1cc(C(=O)N2CC2CC)cc(C(=O)N2CC2CC)c1` (stereo not given), which growth inhibition is on record?
A: The growth inhibition was 3.2%.

Q: Which growth inhibition does the source give for `CC1=C(C(=O)NCCc2ccccc2)CC(C(=O)NCCc2ccccc2)=C(C)N1` here?
A: Its growth inhibition is -9.8%.

Q: With `C[C@@H](O)CO` as the compound, how does the growth inhibition read?
A: Its growth inhibition is 17.8%.

Q: For `CC1(c2ccccc2)CCC(=O)NC1` (stereo not given), which growth inhibition is on record?
A: The growth inhibition was -0.15%.

Q: Which growth inhibition does the source give for `Cc1ccccc1N(CCC#N)C1=NN(C(=O)CC(=O)Nc2ccccc2)C(c2ccccc2)C1` (stereo not given) here?
A: Its growth inhibition is 3%.

Q: Which growth inhibition does the source give for `OCCO` here?
A: The growth inhibition was -26.4%.

Q: For `CCCCCCCCCCCC(=O)C1=C(O)C(O)CCC1=O` (stereo not given), which growth inhibition is on record?
A: Its growth inhibition is -1.35%.

Q: With `O=C(O)c1nn(-c2ccc(Cl)cc2)c2c1C(=O)c1ccccc1C2=O` as the compound, how does the growth inhibition read?
A: Its growth inhibition is 20.9%.

Q: For `COc1cc(OC)c(NC(=O)Nc2ccc([N+](=O)[O-])cc2OC)cc1Cl`, which growth inhibition is on record?
A: Its growth inhibition is -21.6%.

Q: Which growth inhibition does the source give for `COC(=O)[C@H](Cc1c[nH]c2ccccc12)NP(=O)(OCCC#N)OCC1OC(n2cc(C)c(=O)[nH]c2=O)CC1N=[N+]=[N-]` (stereo not given in full) here?
A: Its growth inhibition is -13.6%.

Q: For `Cc1c(C(=O)Nc2ccccc2)nnn1-c1ccnc2cc(C(F)(F)F)ccc12`, which growth inhibition is on record?
A: The growth inhibition was -13.8%.

Q: Which growth inhibition does the source give for `CC1Oc2ccc3ccccc3c2C(C)N1C` (stereo not given) here?
A: Its growth inhibition is -0.55%.

Q: Which growth inhibition does the source give for `CC(=O)OCC(OC(C)=O)C(OC(C)=O)c1cnn(-c2ccccc2)n1` (stereo not given) here?
A: The growth inhibition was 12.6%.

Q: For `O=C1CCCCCCCCC1=O`, which growth inhibition is on record?
A: Its growth inhibition is 3.5%.

Q: For `CC(C)N(C=C(C#N)C#N)C(C)C`, which growth inhibition is on record?
A: Its growth inhibition is 15.5%.

Q: With `COc1cc(Nc2nc3cc(C(F)(F)F)ccc3nc2-c2ccccc2)cc(OC)c1OC` as the compound, how does the growth inhibition read?
A: Its growth inhibition is 15.4%.

Q: With `Cc1[nH]c(=O)[nH]c(=O)c1NC=O` as the compound, how does the growth inhibition read?
A: The growth inhibition was -3.6%.

Q: Which growth inhibition does the source give for `CCCCNc1ccc2c(c1)Cc1ccccc1-2` here?
A: Its growth inhibition is 18.9%.

Q: Which growth inhibition does the source give for `COc1ccc(/C=C2\CCC(Cc3ccccc3)(CN(C)C)C2=O)cc1` (stereo not given) here?
A: The growth inhibition was 19.6%.

Q: For `COC(=O)c1c(C=O)cccc1[N+](=O)[O-]`, which growth inhibition is on record?
A: The growth inhibition was 22.7%.

Q: Which growth inhibition does the source give for `COC(=O)c1ccc(Cl)c(Cl)c1Cl` here?
A: Its growth inhibition is -3.6%.

Q: For `N#CCc1ccc(C(C#N)C(=O)CCC(=O)C(C#N)c2ccc(CC#N)cc2)cc1` (stereo not given), which growth inhibition is on record?
A: The growth inhibition was 11.7%.

Q: For `COc1ccc(C[C@H](N)C(=O)NC2C(CO)OC(n3cnc4c(N(C)C)ncnc43)C2O)cc1` (stereo not given in full), which growth inhibition is on record?
A: The growth inhibition was -1.7%.

Q: Which growth inhibition does the source give for `CC(=O)OC/C=C(\C)CC(/C=C(C)/C=C/C1=C(C)CCCC1(C)C)S(=O)(=O)c1ccccc1` (stereo not given) here?
A: Its growth inhibition is 35.5%.

Q: For `O=C(N/N=C\c1cc(=O)[nH]c(=O)[nH]1)c1ccccc1`, which growth inhibition is on record?
A: Its growth inhibition is -18.1%.

Q: For `Cc1[nH]ccc2c3ccc(=O)cc3n(S(=O)(=O)O)c12`, which growth inhibition is on record?
A: Its growth inhibition is 10.7%.

Q: With `CCCCNC(=O)NC/C(Br)=C/Br` as the compound, how does the growth inhibition read?
A: Its growth inhibition is 1.75%.
